# Source: the supplement of paper PMC10849652
# Targets with a hit are over-represented here; the source holds about 8,800 in all. About 0.5% of all pairs of compound and target were hits. Values without a mark were called inactive.
# What was measured:
# Assay in all cases: log2 fold change, soluble protein after heating vs DMSO (PISA); higher = thermal stabilisation; K562 lysate, 10 uM; active = over 0.2 and 3.5 SD of the protein, either way, in both replicates (recomputed)
# [1] = compound: O=C(CCCCCCC(=O)Nc1ccccc1)NO [vorinostat]
# In short: (§1)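 To prepare the extract, K562 pellets were dounce-homogenised in PBS pH 7.4 with 1 mM MgCl2, giving crude material at 1 mg/mL protein. This was treated with 10 μM compound for 30 min, then heated in aliquots for 3 min over 48°C-58°C before pooling and addition of NP-40 to 0.5% at 4°C. Centrifugation at 21,000xg for 90 min left soluble protein in the supernatant, which TMTpro 16plex LC-MS/MS quantified with equalised channel sums. Results are log-two fold changes in thermal stability compared with solvent controls, from duplicates.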
# [2] = compound: O=C(O)c1ccc2c(c1)nc(Nc1cccc(Cl)c1)c1ccncc12 [silmitasertib]
# In short: as §1
# [3] = compound: O=C1NC(=O)C(c2cnc3ccccn23)=C1c1cn2c3c(cc(F)cc13)CN(C(=O)N1CCCCC1)CC2
# In short: as §1
# [4] = compound: NCC(=O)Nc1ccc(-n2nc(C(F)(F)F)cc2-c2ccc3c(ccc4ccccc43)c2)cc1
# In short: as §1
# [5] = compound: c1cn2cc(-c3ccc4cn[nH]c4c3)nc(Nc3ccc(N4CCOCC4)cc3)c2n1 [entospletinib]
# In short: as §1
# Chain of UniProt Q8WXA3 (Q8WXA3 whole entry, looked up): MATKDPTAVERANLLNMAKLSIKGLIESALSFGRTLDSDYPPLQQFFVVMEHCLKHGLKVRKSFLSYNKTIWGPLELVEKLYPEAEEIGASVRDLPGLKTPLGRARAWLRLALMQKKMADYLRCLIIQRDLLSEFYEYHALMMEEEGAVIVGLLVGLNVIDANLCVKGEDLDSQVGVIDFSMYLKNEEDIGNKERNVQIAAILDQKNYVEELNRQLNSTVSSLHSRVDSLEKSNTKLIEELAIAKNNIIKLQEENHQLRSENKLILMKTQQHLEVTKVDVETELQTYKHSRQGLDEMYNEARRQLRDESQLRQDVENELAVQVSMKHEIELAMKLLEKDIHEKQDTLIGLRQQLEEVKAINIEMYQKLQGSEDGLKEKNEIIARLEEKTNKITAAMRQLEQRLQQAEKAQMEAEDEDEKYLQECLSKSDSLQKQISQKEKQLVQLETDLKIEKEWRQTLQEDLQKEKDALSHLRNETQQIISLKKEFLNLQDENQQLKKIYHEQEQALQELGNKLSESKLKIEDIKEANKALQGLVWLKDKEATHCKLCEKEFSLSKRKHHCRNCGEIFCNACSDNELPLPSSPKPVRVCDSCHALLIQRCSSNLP
# Chain of UniProt Q9BWG6 (Q9BWG6 whole entry, looked up): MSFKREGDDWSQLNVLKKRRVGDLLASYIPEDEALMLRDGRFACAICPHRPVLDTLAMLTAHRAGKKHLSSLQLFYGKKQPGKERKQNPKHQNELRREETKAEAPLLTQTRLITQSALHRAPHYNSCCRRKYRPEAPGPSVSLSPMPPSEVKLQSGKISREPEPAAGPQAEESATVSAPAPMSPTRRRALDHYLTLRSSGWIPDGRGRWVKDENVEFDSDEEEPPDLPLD
# Chain of UniProt Q7L523 (Q7L523 whole entry, looked up): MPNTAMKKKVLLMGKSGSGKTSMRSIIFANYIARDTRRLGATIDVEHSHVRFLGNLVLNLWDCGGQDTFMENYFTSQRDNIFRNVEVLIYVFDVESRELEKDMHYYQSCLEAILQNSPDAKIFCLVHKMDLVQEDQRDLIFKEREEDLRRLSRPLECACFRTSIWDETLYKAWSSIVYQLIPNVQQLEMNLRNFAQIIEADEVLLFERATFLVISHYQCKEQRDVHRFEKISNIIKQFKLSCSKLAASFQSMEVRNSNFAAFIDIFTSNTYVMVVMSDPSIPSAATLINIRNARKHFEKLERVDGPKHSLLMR
# Chain of UniProt O75943 (O75943 whole entry, looked up): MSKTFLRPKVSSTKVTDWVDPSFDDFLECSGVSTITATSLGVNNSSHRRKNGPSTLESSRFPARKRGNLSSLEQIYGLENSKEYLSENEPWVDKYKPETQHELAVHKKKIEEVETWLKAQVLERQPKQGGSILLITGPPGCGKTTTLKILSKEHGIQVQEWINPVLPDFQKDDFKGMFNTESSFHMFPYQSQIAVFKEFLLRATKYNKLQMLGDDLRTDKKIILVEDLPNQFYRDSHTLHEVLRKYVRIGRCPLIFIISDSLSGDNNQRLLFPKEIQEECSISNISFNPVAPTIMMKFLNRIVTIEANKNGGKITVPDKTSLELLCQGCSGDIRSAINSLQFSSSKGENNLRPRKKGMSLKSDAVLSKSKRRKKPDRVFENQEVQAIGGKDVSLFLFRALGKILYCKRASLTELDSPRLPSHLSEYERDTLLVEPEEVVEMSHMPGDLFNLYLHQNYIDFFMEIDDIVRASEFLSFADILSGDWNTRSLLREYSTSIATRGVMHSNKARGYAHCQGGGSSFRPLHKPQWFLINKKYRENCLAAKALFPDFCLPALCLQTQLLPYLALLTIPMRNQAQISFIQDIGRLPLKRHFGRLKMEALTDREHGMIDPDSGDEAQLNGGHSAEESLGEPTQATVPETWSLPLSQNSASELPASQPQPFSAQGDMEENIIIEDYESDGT
# Chain of UniProt Q9HCK4 (Q9HCK4 whole entry, looked up): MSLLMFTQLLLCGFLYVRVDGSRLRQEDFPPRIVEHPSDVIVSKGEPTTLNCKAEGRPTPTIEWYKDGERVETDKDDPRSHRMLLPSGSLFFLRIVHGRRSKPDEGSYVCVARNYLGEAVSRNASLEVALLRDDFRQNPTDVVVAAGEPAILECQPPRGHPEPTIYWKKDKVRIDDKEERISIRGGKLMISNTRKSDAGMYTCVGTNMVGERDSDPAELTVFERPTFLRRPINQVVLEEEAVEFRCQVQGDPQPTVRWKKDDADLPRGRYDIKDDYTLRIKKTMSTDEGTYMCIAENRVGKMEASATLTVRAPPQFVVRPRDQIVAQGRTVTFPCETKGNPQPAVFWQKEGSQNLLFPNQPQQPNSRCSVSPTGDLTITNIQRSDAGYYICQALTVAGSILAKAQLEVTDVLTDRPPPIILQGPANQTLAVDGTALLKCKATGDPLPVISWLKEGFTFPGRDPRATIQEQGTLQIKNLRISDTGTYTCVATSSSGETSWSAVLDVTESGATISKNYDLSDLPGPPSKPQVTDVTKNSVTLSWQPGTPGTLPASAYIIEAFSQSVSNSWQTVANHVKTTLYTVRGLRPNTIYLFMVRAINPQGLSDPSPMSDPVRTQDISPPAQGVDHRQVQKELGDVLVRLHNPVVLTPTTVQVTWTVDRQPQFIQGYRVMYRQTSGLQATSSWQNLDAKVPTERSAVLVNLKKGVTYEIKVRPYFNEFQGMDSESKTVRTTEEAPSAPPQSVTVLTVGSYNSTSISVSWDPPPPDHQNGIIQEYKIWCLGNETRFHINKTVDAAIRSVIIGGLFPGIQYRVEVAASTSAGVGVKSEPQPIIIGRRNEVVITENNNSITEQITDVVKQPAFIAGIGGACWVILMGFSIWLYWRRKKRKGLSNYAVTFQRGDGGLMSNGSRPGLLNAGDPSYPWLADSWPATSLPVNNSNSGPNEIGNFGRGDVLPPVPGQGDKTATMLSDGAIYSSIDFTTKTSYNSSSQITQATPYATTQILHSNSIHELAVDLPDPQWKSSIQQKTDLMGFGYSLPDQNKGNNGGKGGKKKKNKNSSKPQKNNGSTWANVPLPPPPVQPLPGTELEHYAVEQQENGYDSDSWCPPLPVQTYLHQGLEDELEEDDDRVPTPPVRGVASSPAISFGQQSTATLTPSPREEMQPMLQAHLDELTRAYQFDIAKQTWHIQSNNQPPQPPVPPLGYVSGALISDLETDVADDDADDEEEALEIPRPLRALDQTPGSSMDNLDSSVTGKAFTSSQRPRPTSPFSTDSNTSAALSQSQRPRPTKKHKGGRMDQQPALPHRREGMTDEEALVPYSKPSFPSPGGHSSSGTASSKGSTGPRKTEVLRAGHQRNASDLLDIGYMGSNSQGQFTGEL
# Chain of UniProt P31949 (P31949 whole entry, looked up): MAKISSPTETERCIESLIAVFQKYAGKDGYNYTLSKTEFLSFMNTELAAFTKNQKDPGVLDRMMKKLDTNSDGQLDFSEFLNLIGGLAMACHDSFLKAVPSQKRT
# Chain of UniProt Q92698 (Q92698 whole entry, looked up): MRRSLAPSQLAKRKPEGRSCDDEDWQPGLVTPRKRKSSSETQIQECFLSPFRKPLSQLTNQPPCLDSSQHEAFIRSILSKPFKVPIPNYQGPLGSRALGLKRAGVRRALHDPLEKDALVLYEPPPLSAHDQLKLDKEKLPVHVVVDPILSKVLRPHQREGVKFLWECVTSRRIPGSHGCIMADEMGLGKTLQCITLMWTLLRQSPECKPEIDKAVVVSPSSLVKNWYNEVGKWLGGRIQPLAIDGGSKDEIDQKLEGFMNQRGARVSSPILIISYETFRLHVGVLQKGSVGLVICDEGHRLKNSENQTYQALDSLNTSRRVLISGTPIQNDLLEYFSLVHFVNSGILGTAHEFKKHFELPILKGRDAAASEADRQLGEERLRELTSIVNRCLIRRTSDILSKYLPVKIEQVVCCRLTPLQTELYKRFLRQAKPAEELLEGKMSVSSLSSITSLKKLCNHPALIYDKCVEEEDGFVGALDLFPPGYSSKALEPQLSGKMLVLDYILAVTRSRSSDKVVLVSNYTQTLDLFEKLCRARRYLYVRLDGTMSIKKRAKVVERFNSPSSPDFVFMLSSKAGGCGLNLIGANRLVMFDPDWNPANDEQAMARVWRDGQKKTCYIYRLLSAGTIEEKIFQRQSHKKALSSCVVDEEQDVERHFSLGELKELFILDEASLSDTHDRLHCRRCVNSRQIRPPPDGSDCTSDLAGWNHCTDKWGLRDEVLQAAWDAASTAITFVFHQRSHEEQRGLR
# Chain of UniProt Q8IUH3 (Q8IUH3 whole entry, looked up): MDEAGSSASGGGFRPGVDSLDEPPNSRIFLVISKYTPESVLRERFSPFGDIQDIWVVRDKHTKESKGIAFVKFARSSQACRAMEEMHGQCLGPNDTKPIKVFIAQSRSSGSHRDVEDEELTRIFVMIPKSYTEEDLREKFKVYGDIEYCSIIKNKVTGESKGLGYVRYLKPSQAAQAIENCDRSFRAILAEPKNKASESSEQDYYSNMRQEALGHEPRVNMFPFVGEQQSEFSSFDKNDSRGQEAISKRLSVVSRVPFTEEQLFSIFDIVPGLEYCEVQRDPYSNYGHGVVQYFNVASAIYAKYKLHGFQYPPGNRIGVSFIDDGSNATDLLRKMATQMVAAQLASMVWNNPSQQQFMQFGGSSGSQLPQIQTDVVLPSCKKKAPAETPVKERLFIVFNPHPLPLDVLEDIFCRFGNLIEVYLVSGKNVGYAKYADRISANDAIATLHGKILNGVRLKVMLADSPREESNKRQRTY
Target,log2 fold change [1],log2 fold change [2],log2 fold change [3],log2 fold change [4],log2 fold change [5]
RAD54L (UniProt Q92698),-1.06 (active),0.065,,,
ROBO2 isoform 3 (UniProt Q9HCK4),0.136,-0.019,-0.042,,
RELN (UniProt P78509),0.088,-0.049,0.006,0.016,-0.037
RYR1 (UniProt P21817),0.066,-0.017,-0.069,,0.101
RBM8A (UniProt Q9Y5S9),0.103,0.042,-0.046,-0.113,-0.019
RUFY2 isoform 1 (UniProt Q8WXA3),,,-0.129,-0.009,-0.014
RBM45 (UniProt Q8IUH3),,,0.093,,
SCNM1 (UniProt Q9BWG6),-0.13,-0.102,-0.082,,0.092
S100A11 (UniProt P31949),0.106,-0.057,0.046,-0.085,-0.045
RAD17 (UniProt O75943),,,-0.052,-0.044,-0.039
RRAGA (UniProt Q7L523),0.099,0.039,-0.015,-0.007,0.05
